D2 ag-1 – HTS Assay for Allosteric Agonists of the Human D2 Dopamine Receptor: Primary Screen for Agonists. D(2) dopamine receptor (Homo sapiens), P14416. HEK293 T-REx D2 cells, calcium flux agonist mode. activation, % at 2 µM. 0.53% of 340,000 active. AID 485358, 2010;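 active means activation over 3 SD above normal in the single-dose calcium agonist read, cut at about 30% in these data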
Target sequence (P14416 whole entry, looked up): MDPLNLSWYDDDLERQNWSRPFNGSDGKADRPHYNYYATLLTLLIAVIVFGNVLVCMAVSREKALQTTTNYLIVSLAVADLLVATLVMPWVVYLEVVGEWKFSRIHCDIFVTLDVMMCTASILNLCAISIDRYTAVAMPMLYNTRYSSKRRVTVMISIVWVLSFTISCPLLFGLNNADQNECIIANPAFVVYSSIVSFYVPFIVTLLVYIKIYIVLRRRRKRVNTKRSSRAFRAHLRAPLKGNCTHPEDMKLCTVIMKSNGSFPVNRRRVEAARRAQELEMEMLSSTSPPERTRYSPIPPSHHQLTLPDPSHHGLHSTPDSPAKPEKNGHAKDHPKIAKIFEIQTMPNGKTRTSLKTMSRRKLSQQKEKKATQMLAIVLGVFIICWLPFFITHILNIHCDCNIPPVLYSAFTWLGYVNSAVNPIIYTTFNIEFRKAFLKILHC
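Calcium-flux readout, 1 cycle/sec over 180 s following compound pin transfer, in inducible HEK293 Trex D2 cells (force-coupled); dopamine controls included. Positive calcium responses during this window marked compounds as potential agonists.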
D2 antagonist – HTS Assay for Allosteric Antagonists of the Human D2 Dopamine Receptor: Primary Screen for Antagonists; D(2) dopamine receptor (Homo sapiens), P14416; HEK293 TREx D2 cells, calcium flux, dopamine EC80; inhibition, % at 10 µM; 2% of 340,000 active; in the data active means inhibition above about 30%; inactive means below that, where a call was filed
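Tetracycline-induced HEK293 T-REx cells expressing D2 force-coupled to calcium signalling were dye-loaded, exposed to compound for 180 s, then challenged with an EC80 of dopamine; calcium flux was followed kinetically for a further 180 s.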
D2 PAM-1 – HTS Assay for Positive Allosteric Modulators of the Human D2 Dopamine Receptor: Primary Screen for Potentiators | 0.34% of 340,000 active | AID 485347, 2010 | D(2) dopamine receptor (Homo sapiens), P14416 | HEK293 T-REx D2, calcium flux, EC20 dopamine potentiation | potentiation, % at 10 µM;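 active means potentiation over 3 SD above the plate norm, cut at about 30% in these data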
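Using a no-wash calcium dye in inducible, force-coupled HEK293 Trex cells expressing D2, we tracked fluorescence each second for 180 s after compound, then for 180 s after EC20 dopamine to detect augmented signalling.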
D2 PAM-2 – Beta-Arrestin HTS for Positive Allosteric Modulators of the Human D2 Dopamine Receptor: Potentiators. potentiation, % (concentration not given with the values). AID 624464, 2012. DiscoveRx D2 beta-arrestin cells, luminescence, 90 min; 100% = 57 uM dopamine signal. D(2) dopamine receptor (Homo sapiens), P14416. 0.23% of 360,000 active; in the data active means potentiation above about 50%
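D2 cells co-treated with compound plus 50 nM dopamine (EC20) for 90 min at 37 deg C to detect potentiation. Beta-arrestin recruitment was read as enzyme-fragment luminescence after 1 h at ambient temperature. Full response was set by 57 uM dopamine.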
D2 ag-2 – Beta-Arrestin HTS for Positive Allosteric Modulators of the Human D2 Dopamine Receptor: Agonists; D(2) dopamine receptor (Homo sapiens), P14416; DiscoveRx PathHunter D2 beta-arrestin, luminescence, 90 min; 100% = 57 uM dopamine signal; activation, % (concentration not given with the values); 0.084% of 360,000 active; AID 624465, 2012; in the data active means activation above about 40%
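DiscoveRx PathHunter D2 beta-arrestin cells (2,100/well) attached overnight, then compound-stimulated 90 min at 37 C in HBSS/10 mM HEPES/0.1% Tween-20 buffer; beta-galactosidase complementation read by luminescence after 1 h at ambient temperature. Dopamine 57 uM final (EC100) as control.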
Large screens that a line does not name were inactive. Hits are enriched below; roughly 2.4% of the tested compounds scored in any of these assays.

CCCC(=O)Nc1ccc(N2CCCCC2)cc1	none
COC(=O)c1c(C)oc2ccc(N(C(=O)Oc3ccccc3)S(=O)(=O)c3ccc(C(C)(C)C)cc3)cc12	none (no result: D2 antagonist, D2 PAM-2, D2 ag-2)
Cc1ccc(C(=O)NC(=S)NNC(=O)c2ccc([N+](=O)[O-])cc2)cc1	D2 antagonist 33
COCC(C)n1c(C)cc(C(=O)COC(=O)/C=C/c2cccc(F)c2)c1C (stereo not given)	D2 PAM-1 53
COc1ccccc1N1CCN(CC(O)c2c(C)[nH]c3ccccc23)CC1 (stereo not given)	D2 antagonist 65
Cc1ccc(NC(=O)c2ccc3ccccc3n2)cc1S(=O)(=O)N1CCOCC1	none
COc1ccc(NC2=C(C(C)=O)C(c3ccc(N(C)C)cc3)C(C(C)=O)C(C)(O)C2)cc1 (stereo not given)	D2 PAM-2 51
CCN(C(=O)c1cc2c(s1)-c1ccccc1OC2)c1cccc(C(F)(F)F)c1	none (no result: D2 antagonist, D2 PAM-2, D2 ag-2)
CCc1ccc(NC(=O)c2sc(-n3nc(C)c(Cc4ccc(OC)cc4)c3C)nc2C)cc1	none (no result: D2 antagonist, D2 PAM-2, D2 ag-2)
COc1cc(/C=N/NC(=O)CC2(C)OCCCO2)ccc1OCc1ccc(Cl)cc1Cl	D2 antagonist 31.0
COc1cc(CNc2ccc3[nH]c(=O)[nH]c3c2)cc(Br)c1OCC(=O)NC(C)(C)C	none
Cc1ccc(NC2c3ncccc3C(=O)N2Cc2cccs2)cc1 (stereo not given)	none
CC1CN(CC(=O)c2c(N)n(Cc3ccccc3)c(=O)n(C)c2=O)CC(C)O1 (stereo not given)	D2 antagonist 36
CC1CC(C)CN(C(=O)C(NS(=O)(=O)c2ccc3c(c2)oc(=O)n3C)C(C)C)C1 (stereo not given)	none
OCCNCCOc1ccccc1-c1ccccc1	D2 antagonist 66
Cc1oc2ccc(OS(C)(=O)=O)cc2c1C(=O)OC(C)C	none (no result: D2 PAM-1)
CCC(C)NCCOc1ccc(C)cc1[N+](=O)[O-] (stereo not given)	D2 antagonist 54
COc1ccc(CN2CCC(C(=O)N(C)CCc3ccc(OC)c(OC)c3)CC2)c(OC)c1	D2 PAM-1 30.9
COc1cccc(-n2c(=O)c3c(C)c(C(=O)N(C)C)sc3n(CC(=O)NCC3CCCO3)c2=O)c1 (stereo not given)	D2 antagonist 41.1
O=C(C[n+]1cccc(CNC(=O)c2ccc(OC(F)F)cc2)c1)Nc1cccc(C(F)(F)F)c1	D2 antagonist 44.8
COc1ccccc1CC(=O)Nc1ccon1	none
CC(=O)N1N=C(c2ccc(C)cc2)OC1c1ccc(C(C)C)cc1 (stereo not given)	none
COc1ccc(CCNS(=O)(=O)c2cc3c4c(c2)CC(=O)N4CCC3)cc1	D2 antagonist 35
CCOc1ccc(CN2CCN(CCCc3ccccc3)CC2CCO)cc1 (stereo not given)	none
O=C(c1ccco1)N1CCN(C(=O)c2cc3cc([N+](=O)[O-])ccc3oc2=O)CC1	none
CC(C)(O)CN(C(=O)c1ccccc1)C1CCCCC1	none (no result: D2 ag-1, D2 antagonist, D2 PAM-1)
O=S(=O)(c1ccccc1)N1CCN(CCOc2ccc(F)cc2)CC1	none (no result: D2 ag-1, D2 antagonist, D2 PAM-1)
O=C(CCN1C(=O)/C(=C/c2ccc(F)cc2)SC1=S)NC1C=CS(=O)(=O)C1 (stereo not given)	D2 PAM-1 55.5
COCCNC(=O)C1(C)CCCN(C(=O)c2ccc(F)cc2Cl)C1 (stereo not given)	none (no result: D2 ag-1, D2 antagonist, D2 PAM-1)
CCc1ccc(NC(=S)NC2CC3CCCC(C2)N3Cc2ccccc2)cc1 (stereo not given)	D2 antagonist 40
Cc1nc2c3ccccc3nc(NNC(=O)CCC(=O)N3CCN(c4cc(Cl)ccc4C)CC3)n2n1	none (no result: D2 antagonist, D2 PAM-2, D2 ag-2)
COc1cccc(CN2C(=O)C(C)N(C(=O)c3ccccc3)c3ccccc32)c1 (stereo not given)	D2 PAM-1 31.1
O=C(Nc1nnc(-c2ccccc2F)s1)C1CCCO1 (stereo not given)	D2 antagonist 40
Cn1cccc1CNC(=O)Nc1ccc(Cl)cc1	D2 antagonist 31
CCOc1ccc(-c2c(C(=O)N/N=C/c3ccccc3)nnn2-c2nonc2N)cc1	none
O=S(=O)(c1ccccc1)N1CCN(c2ccccc2)CC1	none

Compound activity (PubChem)
